According to PubChem BioAssay AID1159580 (chemical genetic matrix, 2015):
Out of some 5,500 compounds screened, about 2,000 (36%) were called active. Another 18% or so got no clear call; they are omitted. Cut-off read from the data, not from the text of the source: active = normalized growth mostly below about 0.91 (no sharp cut-off); inconclusive = no clear call, values can overlap the other calls; inactive = mostly above about 0.92. This is one part of the list.

Test: chemical genetic growth profiling, strain panel (AID 1159580);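 note: tested at 20 µM; growth read once vehicle control cultures reached saturation at 30 °C; 1 = growth at the plate median or of vehicle wells; lower values mean less growth of the strain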
Conditions: S. cerevisiae deletion strains, growth OD

Measured: normalized growth

CC(C)[C@@H]1NC(=O)[C@H](CCCCN)NC(=O)[C@@H](Cc2c[nH]c3ccccc23)NC(=O)[C@H](Cc2ccc(O)cc2)NC(=O)[C@H](C)N(C)C(=O)[C@H](Cc2ccccc2)NC1=O
inactive: locus YAL040C, strain CLN3, active compounds read low 0.981 | locus YCL061C, strain MRC1 (second series), active compounds read low 0.988 | locus YDR363W, strain ESC2, active compounds read low 0.995 | locus YER002W, strain NOP16, active compounds read low 1.01 | locus YMR263W, strain SAP30, active compounds read low 0.994 | locus YNL175C, strain NOP13, active compounds read low 0.988 | locus YNL197C, strain WHI3, active compounds read low 0.988 | locus YNL224C, strain SQS1, active compounds read low 1 | locus YNL322C, strain KRE1, active compounds read low 0.984 | locus YOR083W, strain WHI5 (second series), active compounds read low 0.989
active: locus YMR307W, strain GAS1, active compounds read low 0.879
